# High-throughput results (PubChem BioAssay)
# Pol beta inh: inhibitors of human DNA polymerase beta; 340,000 compounds, 1.3% hits; Potency, µM (highest dose often 114 µM), hits mostly inhibitors; AID 485314; P06746; Pol beta primer extension/strand displacement, fluorescence kinetic
#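 10 nM enzyme + cpd, 15 min RT; start with substrate 50 nM final; read 0 min and after 10 min RT. Corrected, normalized data; 4-parameter Hill curve fit.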
# Pol iota inh: DNA polymerase iota (human) inhibition | Pol iota fluorescent replication assay, 10 min | Potency, µM (top dose mostly 115 µM), actives largely listed as inhibitors | 390,000 compounds, 1% hits | AID 588590
#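 Fluorescent replication assay read twice, at 0 min and 10 min after adding 50 nM (final) substrate. Enzyme (10 nM) and compounds were first incubated 15 min at room temperature; enzyme-free buffer wells were negative controls.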
# Pol eta inh: inhibitors of human DNA polymerase eta; AID 588591; Q9Y253; Potency, µM (top dose mostly 114 µM), hits mostly inhibitors; 390,000 compounds, 1.2% hits; recombinant Pol eta, fluorescent DNA replication assay
# Target sequence (Q9Y253 whole entry, looked up): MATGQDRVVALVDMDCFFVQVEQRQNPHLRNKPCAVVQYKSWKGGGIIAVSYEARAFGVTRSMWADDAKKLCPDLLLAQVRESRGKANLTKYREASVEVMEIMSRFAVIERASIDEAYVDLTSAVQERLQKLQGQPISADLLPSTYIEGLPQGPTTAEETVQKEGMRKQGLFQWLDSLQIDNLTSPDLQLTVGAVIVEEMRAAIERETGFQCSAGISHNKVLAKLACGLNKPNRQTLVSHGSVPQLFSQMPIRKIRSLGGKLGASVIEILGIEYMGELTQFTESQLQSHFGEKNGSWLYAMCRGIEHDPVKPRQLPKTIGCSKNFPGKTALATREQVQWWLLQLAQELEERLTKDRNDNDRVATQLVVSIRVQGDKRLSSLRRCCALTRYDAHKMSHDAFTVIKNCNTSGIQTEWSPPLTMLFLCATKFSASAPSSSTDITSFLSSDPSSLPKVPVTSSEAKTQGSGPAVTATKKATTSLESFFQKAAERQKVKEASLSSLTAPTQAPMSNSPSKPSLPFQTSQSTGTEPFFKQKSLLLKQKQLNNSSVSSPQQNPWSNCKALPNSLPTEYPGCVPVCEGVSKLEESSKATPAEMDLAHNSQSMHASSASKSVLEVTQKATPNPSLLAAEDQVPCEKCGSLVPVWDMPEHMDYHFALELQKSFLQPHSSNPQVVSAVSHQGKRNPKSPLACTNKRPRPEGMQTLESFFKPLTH
#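 Pol eta at 10 nM preincubated with compounds 15 min at room temperature; reaction started with fluorescent substrate (50 nM final) and read kinetically at 0 and 10 min.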
# FEN1 inhibitor: blocks human flap endonuclease 1; Recombinant FEN1 flap cleavage, fluorescence, 15 min; Potency, µM (highest dose often 114 µM), usual class: inhibitors; 390,000 compounds, 0.35% hits; AID 588795; further: nearly all actives have a fitted effect of over 65% in size
#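 Quantitative HTS format: each compound was titrated, incubated with 10 nM nuclease for 15 min at room temperature, then challenged with flap substrate at 50 nM final. Signal change over 15 min gave concentration–effect curves.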
# POLK inh: DNA polymerase kappa (human) inhibition | Potency, µM (top dose mostly 107 µM), actives largely listed as inhibitors | Q9UBT6 | purified Pol kappa, fluorescent DNA synthesis assay, 10 min | 400,000 compounds, 0.53% hits
#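 50 nM final substrate added after 15 min RT preincubation of 10 nM Pol kappa with compound; fluorescence read at 0 and 10 min.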
# WRN helicase inh: inhibitors of human WRN helicase; AID 651768; Q14191; Potency, µM (series often up to 114 µM), usual class: inhibitors; 360,000 compounds, 0.46% hits; WRN helicase unwinding, fluorescent forked duplex, kinetic; further: nearly all actives have a fitted effect of over 55% in size
#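 Primary qHTS, 1536-well format. 20 nM WRN + compound, 15 min RT; start with 100 nM forked fluorophore/quencher duplex, 2 mM ATP (final); kinetic read ex 525/em 598 nm.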
# A number is an active result; 0 = inactive; ? = inconclusive; - = no result shown; ! = not confirmed by another sample; [ ] = another dose, or the depositor's remark. Hits are enriched below; roughly 2.4% of the tested compounds scored in any of these assays. The call rests on the fitted dose curve; in most records, active means well fitted curve in the direction sought with a large enough effect; inconclusive means small, poorly fitted or top-dose-only effect, or another doubt; inactive means no such curve, though single readings can be large; an effect the other way counts as inactive or inconclusive.
SMILES,Pol beta inh,Pol iota inh,Pol eta inh,FEN1 inhibitor,POLK inh,WRN helicase inh
Cc1ccccc1OCC(=O)NNC(=O)c1ccc(-c2ccccc2)cc1,?,79.4µM,0,0,0,0
CCOC(=O)c1[nH]c(C)c(CCC(=O)Nc2cc(Cl)ccc2C)c1C,0,0,0,0,0,-
O=C(O)C(O)c1ccccc1 (configuration not stated),0,0,0,0,-,0
COc1ccccc1NC(=O)CCn1cnc2ccccc2c1=O,?,89µM,-,0,0,-
CC(C)CNC(=O)C1Nc2ccc(C(F)(F)F)cc2C2C=CCC12 (configuration not stated),-,0,0,0,0,0
COC(=O)C1=C(C)N(Cc2ccccc2)C(=O)/C1=C\c1ccco1,0,50µM,0,0,?,0[11.6 µM]
COc1ccccc1N1CCN(C(=O)N2CCOCC2)CC1,0,89µM,0,0,0,0
CNc1cc[n+](C)c2ccccc12,-,0,-,0,0,-
O=Cc1coc2c(ccc3ccccc32)c1=O,79µM,-,-,-,-,-
COc1cc(C2CC(=O)N3CN(c4ccccc4C)CSC3=C2C#N)cc(OC)c1OC (configuration not stated),0,-,-,-,-,-
Cc1nnc(N/N=C\c2ccc(-c3ccccc3[N+](=O)[O-])o2)n1N,0,4µM,0,0,0,0[11.6 µM]
Cc1ccc(Cn2c(CN3CCN(c4cccc(Cl)c4)CC3)nc3c2c(=O)n(C)c(=O)n3C)cc1,0,0,0,0,0,-
C=C1c2cccc(C(F)(F)F)c2O[C@H](C(=O)OCC)[C@@H]1CCCCCC,-,-,-,-,0,-
O=C(O)CN1C(=O)/C(=C\c2cccc(OCc3ccc(Cl)cc3)c2)SC1=S,?,?,50.1µM,0,0,?
Cc1ccc(N2CCN(C(=O)C3CCN(c4ncnc5c4nc4n5CCCCC4)CC3)CC2)c(C)c1,0,0,0,0,0,-
Cc1ccc2c(c1)sc[n+]2Cc1ccccc1,0,44.7µM,0,0,0,0[11.6 µM]
COc1cc(/C=C2/C(=N)N3C(=NC2=O)SN=C3S(=O)(=O)C(C)C)ccc1OC(=O)c1ccco1,0,?,79µM,0,0,0
CN(C)CC[C@H](c1ccc(Br)cc1)c1ccccn1,-,-,-,-,0[12 µM],-
CC(C(=O)Nc1ccc(O)cc1C(=O)O)N1C(=O)/C(=C\c2cccs2)SC1=S (configuration not stated),?,?,22µM,0,?,0[11.6 µM]
Cc1cc(/C=C2/C(=O)NN(c3ccccc3)C2=O)c(C)n1-c1ccc(O)cc1,0,0,0,0,0,0
CC(=O)c1cc(-c2ccc(F)cc2)n(CCC(=O)Nc2nc3c(C)cccc3s2)c1C,0,0,0,0,0,-
NC(=O)c1ccc(NC(=O)Cc2cccs2)cc1,40µM,?,50µM,0,?,0[11.6 µM]
COC(=O)COc1ccc2c(c1)O/C(=C\c1ccco1)C2=O,32µM,?,?,0,0,?
Cc1ccc(C(=O)NCc2ccc3c(c2)CCN3C(=O)c2ccc(C)cc2)cc1,0,0,0,0,0,-
CCOc1ccc(CC(=O)Nc2c(C(=O)c3ccccc3)oc3ccc(OC)cc23)cc1OCC,0,0,0,0,0,-
SMILES,Pol beta inh,Pol iota inh,Pol eta inh,FEN1 inhibitor,POLK inh,WRN helicase inh
CCN(CCCNC(=O)c1cc2cc3ccc(OC)cc3nc2s1)c1cccc(C)c1,3.98µM,79.4µM,?,?,?,-
O=c1c2c(nc3c(-c4ccc(Cl)cc4)c[nH]n13)CCC2,89.1µM,0,0,0,0,0
Cc1ccccc1C(=O)Nc1ccc(C(=O)N/N=C/c2ccc(F)cc2)cc1,40µM,0,0,0,0,0
COc1ccc(S(=O)(=O)n2nc(OC(C)=O)cc2N)cc1,?,?,0,45µM,0,0[11.6 µM]
Cc1ccc2c(CC(=O)OCc3cc(=O)n4c(n3)sc3ccccc34)coc2c1,10µM,?,10µM,0,?,?
O=C(COC(=O)c1cccnc1Cl)NCc1ccco1,16µM,?,?,0,0,?
CCOC(=O)c1c(NC(=O)c2cc3nc(-c4ccccc4)cc(C(F)(F)F)n3n2)sc2c1CCC(C)C2 (configuration not stated),0,0,0,0,0,-
O=C1/C(=C/c2ccco2)Cc2ccccc21,?,?,0,0,?,0
CCN(c1cccc(C)c1)S(=O)(=O)c1ccc2[nH]cc(C(=O)NCCCOC)c(=O)c2c1,?,0,0,0,0,-
CCN(CC)C(=O)CSc1nc2ccc(NC(=O)CSc3nnc(N)s3)cc2s1,32µM,13µM,11µM,0,?,0
CCc1ccccc1NC(=O)CSC1=C(C#N)C(c2ccc3c(c2)OCO3)C2=C(CCCC2=O)N1 (configuration not stated),22µM,0,0,0,0,0
CCOC(=O)C1=C(C)N=C2c3ccccc3C(=O)C2C1c1ccc(Cl)cc1 (configuration not stated),0,0,0,0,0,0
CCNc1ncc2nc(-c3ccc(Cl)cc3)c(=O)n(-c3ccc(OC)cc3)c2n1,-,-,-,-,0,-
Cc1cc2oc(C(=O)NCCc3ccc(S(N)(=O)=O)cc3)cc(=O)c2cc1C,0,0,0,0,0,0
CSc1sccc1/C=C(/C#N)C(=O)c1ccco1,0,?,?,?,0,50µM
Cc1cc(C(=O)O)ccc1-n1c(C)cc(C=C2C(=O)c3ccccc3C2=O)c1C,0,?,?,0,0,0[11.6 µM]
Nc1c(O)ccc2c1C(=O)c1ccccc1C2=O,50µM,?,?,50µM,79µM,0
CCN(CCC#N)c1ccc(/C=C/c2ccnc3ccccc23)cc1,-,0,-,?,0,-
C=CCn1c(COc2ccc(F)cc2)nnc1SCC(=O)NC(=O)NCc1ccco1,25µM,50µM,?,0,?,0
CCn1c(SCC(=O)N/N=C/C=C\c2ccco2)nc2ccccc21,18µM,?,?,0,0,0
COc1cc(/C=N/Nc2nc(-c3ccc(S(=O)(=O)N(C)C)cc3)cs2)ccc1O,0,0,0,?,0,0
Cc1ccccc1NC(=O)c1nc2nccc(C)n2n1,0,-,-,-,-,-
O=C(NCCCN1CCN(c2ccc(F)cc2)CC1)c1cc2c(Cl)nc3ccccc3c2s1,0,0,0,0,0,-
O=C(C[n+]1ccc(CCSc2ccc(F)cc2)cc1)c1ccccc1,0,0,0,40µM,0,40µM
Cc1ccc(CSc2nc3ccc(NC(=O)COc4ccccc4)cc3s2)cc1,0,0,0,0,0,-
SMILES,Pol beta inh,Pol iota inh,Pol eta inh,FEN1 inhibitor,POLK inh,WRN helicase inh
Cc1cc(NC(=O)COCc2cc(-c3ccc(F)cc3)on2)ccc1Br,0,0,0,0,0,-
Cc1ccc(-c2cc(C(=O)Nc3ccncc3)c3ccccc3n2)cc1,-,0,0,0,0,0
Cc1cc(O)c(C=O)c2c1C(=O)Oc1c(C)c(O)c3c(c1O2)C(O)OC3=O (configuration not stated),-,-,-,-,10µM,-
CN(C)S(=O)(=O)N1CCC(Oc2cccc(C(=O)N3CCCCCC3)c2)CC1,0,0,0,0,0,0
CCOC(=O)C[C@H]1c2cc(F)ccc2S(=O)(=O)N1Cc1cc(OC)c(OC)c(OC)c1,-,0,-,0,0,-
CCOc1cc(/C=N/N=C(N)N)ccc1OCc1ccc(Cl)cc1,79.4µM,0,0,0,0,0
Cc1cnnc2ccccc12,-,0,-,0,0,-
